ChEMBL document CHEMBL3988442, “University of Dundee, Small-Polar-MMV Screening Library” (2021)
Among all 48,000 compounds or so, about 13,000 (27%) showed an effect of 50% or more. The list shows a part of the results.

Each compound was assayed on Wolbachia pipientis (assay: Anti-Wolbachia Cell-Based Screen). Conditions: 5 µM.
Assay type: functional
Parameters: scale not given: in the data most compounds retested in dose-response had high values

Row | Compound | Percent Effect
1 | CCc1ccc(CCC(=O)N2CCOCC2c2ncon2)cc1 (stereo not given) | 5.794%
2 | FC(F)(F)c1cc(C2CCCN(Cc3cccnc3)C2)n[nH]1 (stereo not given) | 5.486%
3 | CC1(C)CC(N(Cc2ccccc2)Cc2cccnc2)CC(C)(C)N1.O=C(O)CC(O)(CC(=O)O)C(=O)O | 31.11%
4 | NS(=O)(=O)NCc1cc(-c2ccc(C(F)(F)F)cc2)n[nH]1 | 103.6%
5 | COc1cc2c(c(OC)c1OC)CCN(CCn1cncn1)CC2 | 66.41%
6 | CS(=O)(=O)N1CCn2c(C(=O)N3CCOCC3)cnc2C1 | -13.12%
7 | Cc1ccc2oc([C@H]3CCN(Cc4ccccc4)C3)nc2c1 | -4.088%
8 | CNc1snc(C)c1C(=O)N1CCCC(n2nc(C)cc2C)C1 (stereo not given) | -4.797%
9 | CC(C)CN1C[C@@H]2OCC(=O)N(c3ccccc3)[C@@H]2C1 | -2.791%
10 | COc1ccccc1OCc1cc(C(=O)N2CC(O)C2)n[nH]1 | -12.52%
11 | Cn1c(C(F)(F)F)nn(CCNC(=O)c2ccccn2)c1=O | -5.949%
12 | Cc1cc(=O)n(CC(=O)Nc2cccc(Cl)c2)nc1C | -4.372%
13 | CC(NCCCn1ccnc1)c1ccc(N2CCCS2(=O)=O)cc1 (stereo not given) | -4.666%
14 | Cl.Clc1cccc(N[C@H]2CCCN[C@H]2Cc2ccccc2)c1 | 152.2%
15 | Cc1cnc2n(c1=O)C(CC(=O)NCc1ccc(F)cc1)CS2 (stereo not given) | 120.7%
16 | O=C(c1ccc2c(c1)[nH]c(=O)n2C1CCCC1)N1CCC1 | -5.446%
17 | Cc1ccc(NC2CCN(C(=O)Cc3ccc(C#N)cc3)CC2)nn1 | -2.358%
18 | CC(C)c1ncc2c(n1)CN(CC(=O)Nc1ccncc1)CC2 | 121.8%
19 | COCC1CC2(CCN(C(=O)C3CCSCC3)CC2)CO1 (stereo not given) | -14.44%
20 | Cc1cc(CN2CCC(c3ccnn3CCO)CC2)no1 | -5.622%
21 | CCc1noc(CS(=O)(=O)Cc2ccccc2C)n1 | 2.156%
22 | N#CCCN(Cc1cccnc1)C(=O)c1ccc(OCC2CC2)cc1 | -3.781%
23 | CC(=O)N1CCC(c2nc(C)cc(-c3ccccc3C(=O)O)n2)CC1 | 83.33%
24 | Cc1csc(N2CCCN(C(=O)c3cnns3)CC2)n1 | 3.916%
25 | Cc1nccn1CC1CCCN(C(=O)Cc2ccsc2)C1 (stereo not given) | 91.27%
26 | C[C@H](O)CNC(=O)c1cnc(-c2ccccc2)nc1O | -14.22%
27 | CCN(CC)C(=O)CCNc1cncc(-n2nc(C)cc2C)n1 | -4.875%

Row | Compound | Percent Effect
28 | Cc1cc(NCC2(O)CCOCC2)c2ccccc2n1 | 18.91%
29 | Cc1ccsc1C(Cc1ccccc1)NC(=O)CNC(=O)C1CC1 (stereo not given) | -6.693%
30 | CC(=O)N1CC2(CCCCN2Cc2ccc(Cl)cc2)Cc2ccccc21 (stereo not given) | 100.4%
31 | Cc1ncsc1-c1nnc(C2CCN(Cc3ccc(F)cc3)CC2)o1 | -4.23%
32 | CS(=O)(=O)NCC1CCCN(c2ccc(C(F)(F)F)cn2)C1 (stereo not given) | 7.899%
33 | Cc1ccnc(C(NC(=O)c2ccc(O)nc2C)C2CC2)n1 (stereo not given) | 19.85%
34 | O=C(c1ccc(CN2CCCC2)cc1)N1CCCC(n2cccn2)C1 (stereo not given) | 0.6704%
35 | CCc1nc(C)cc(N2CCN(C(=O)[C@@H]3C[C@@H]4C=C[C@H]3C4)CC2)n1 | 84.46%
36 | O=C1CC2(CCN(c3nncs3)C2)CN1c1ccc2c(c1)OCCO2 (stereo not given) | 105.6%
37 | CC(C)CN(Cc1cnn(C)c1)C(=O)C1COc2ccccc2C1 (stereo not given) | -20.05%
38 | CC(C)N1CCC2(CC1)CC(NS(C)(=O)=O)c1ccccc1O2.O=C(O)C(F)(F)F (stereo not given) | 107.1%
39 | CCc1cc(N[C@H]2CCC[C@H]2CO)n2nccc2n1 | -20.55%
40 | COCC1c2c(cnn2C)CCN1C(=O)c1cscn1.O=C(O)C(F)(F)F (stereo not given) | 127.3%
41 | COc1ccc2cccc(CC(=O)NCCCc3n[nH]c(C)n3)c2c1 | -4.195%
42 | CC(C)c1ccc(O)c(C(=O)NCc2cc[nH]n2)c1 | -15.09%
43 | O=C(Nc1cccc(F)c1)N1CCN(Cc2noc(C3CC3)n2)CC1 | -10.54%
44 | COc1ccc(C(C)N2CCC(C(=O)NC3CC3)CC2)cc1Cl (stereo not given) | 5.354%
45 | O=C(C1CCC2(CCN(CC3CCOCC3)CC2)O1)N1CCCCO1.O=C(O)C(F)(F)F (stereo not given) | -16.72%
46 | CC(C)OCCC(=O)Nc1c(-c2ccc(F)cc2)ncn1C | 6.912%
47 | COc1c(CNC(C)C(=O)NC2CCCC2)c(C(C)C)nn1C (stereo not given) | -36.61%
48 | c1ccc(-n2cc(CN3CCCC3Cn3cccn3)nn2)cc1 (stereo not given) | 141.8%
49 | Cc1cc(C(=O)N(C)CC(F)(F)C(F)(F)F)ccc1-n1cncn1 | -4.765%
50 | Cc1noc(-c2ccc(N(C)Cc3ccncn3)nc2)n1 | -29.65%
51 | Cc1noc(C)c1CN1CCC[C@]2(C[C@@H](Oc3ccccn3)CO2)C1.O=C(O)C(F)(F)F.O=C(O)C(F)(F)F | -19.05%
52 | COc1ccc2c(c1)OCC(CNC(=O)c1ccc(=O)n(C)c1)C2 (stereo not given) | 0.3526%
53 | CCCS(=O)(=O)N1CC(=O)N(Cc2cccc(OC)c2OC)CC(O)C1 (stereo not given) | 125.8%
54 | Cn1cc(N2C(=O)CC[C@@H]3[C@H]2CCN3Cc2nccs2)cn1.O=C(O)C(F)(F)F | 92.26%

Row | Compound | Percent Effect
55 | Cc1nc(C(=O)N2CCN(c3ccc(Cl)c(Cl)c3)CC2)cs1 | 99.9%
56 | CCOc1cccc(C2CC(=O)NCc3nc(N(C)C)sc32)c1 (stereo not given) | 5.085%
57 | CCc1cnc(N)nc1N1CCN(C(C)=O)CC1 | -3.404%
58 | Cc1ccc2c(c1)CCCN2C(=O)c1cncc(Br)c1 | 3.118%
59 | Cc1ccc(CN2CCN(Cc3nccn3C)[C@H]3CS(=O)(=O)C[C@H]32)o1 | 91.25%
60 | CN(C)C(=O)CN1CCCN(CC2CCOc3ccccc3C2)CC1 (stereo not given) | -6.111%
61 | O=C(NCC1CC1)C1CCCN(c2cccc(C(F)(F)F)n2)C1 (stereo not given) | -14.15%
62 | Cc1cc(C2CCCN(Cc3ncc(C(C)C)o3)C2)n[nH]1 (stereo not given) | 8.603%
63 | Cc1nccn1-c1cc(CNC(=O)c2ccnc(N(C)C)c2)ccn1 | 25.84%
64 | COCCOCCC(=O)N1CCC(c2ccccc2C)C1 (stereo not given) | -9.058%
65 | Cc1noc(C)c1CNC(=O)N1CCC(C(O)c2ccccc2)CC1 (stereo not given) | -2.263%
66 | CCN(CC)CCC(=O)N1CCc2c(nc(N(C)C)nc2N(C)C)C1 | -0.6304%
67 | CNC(=O)NCC1CCC2(CCN(C(=O)c3ccccn3)CC2)CO1.O=C(O)C(F)(F)F (stereo not given) | 105.2%
68 | O=C1CC2(CCN(Cc3ccc(C(F)(F)F)nc3)CC2)CN1 | -10.7%
69 | COC(=O)C(C)N(Cc1cc(=O)n(C)c(=O)n1C)C1CC1 (stereo not given) | 5.049%
70 | O=C(CCO)N1CCC2(CCc3ccc(-c4ccoc4)cc32)CC1 | -1.453%
71 | CN(Cc1cscn1)C1CCCN(Cc2noc(C3CC3)n2)C1 (stereo not given) | 3.354%
72 | CC(=O)N1N=C(c2ccccc2)OC1C(=O)NCCc1ccc(C)cc1 (stereo not given) | 114.7%
73 | COCc1ncc(CN2CC(Oc3c(C)cccc3C)C2)cn1 | 2.359%
74 | CC(=O)N1CCC(NC2(Cc3cc(CN(C)C)on3)COC2)CC1 | -3.87%
75 | Cc1nn(C)c(N(C)C)c1CNCc1cccnc1 | 7.028%
76 | CC1CCC(O)(CN2CCN(CCNC(=O)C3CCC3)CC2)CC1 (stereo not given) | 8.242%
77 | Cn1ccnc1-c1noc(NCc2ccccc2)n1 | -0.05664%
78 | O=C(O)C(F)(F)F.O=C1CCC2(CCCN(C(=O)Cc3cccnc3)C2)N1 (stereo not given) | -30.04%
79 | Cc1noc(C)c1CNC(=O)Nc1ccc(N2CCOC2=O)cc1 | 99.13%
80 | O=C(Cn1cccc2oc(=O)nc1-2)NCC1Cc2ccccc2O1 (stereo not given) | -3.762%
81 | COc1ccc(-c2n[nH]cc2CN(C)Cc2nonc2C)c(F)c1 | -4.147%

Row | Compound | Percent Effect
82 | O=C(CCS(=O)(=O)c1ccccc1)NC1CCOC2(CCOCC2)C1 (stereo not given) | 92.28%
83 | F[C@@H]1CN(Cc2cccnc2)C[C@@H]1OCc1nc2ccccc2[nH]1 | 10.94%
84 | CCc1oc(C(=O)N(C)Cc2nonc2C)cc1CN(CC)CC | 117.2%
85 | O=C(Nc1cnccn1)[C@@H]1COC[C@H]2CN(C3CCCC3)C[C@H]21.O=C(O)C(F)(F)F | 2.256%
86 | CC(Cn1cccn1)NCc1csc(-c2ccccc2)n1 (stereo not given) | 5.94%
87 | CC1CCN(S(=O)(=O)N2CCCC(c3cccc(C(=O)O)c3)C2)CC1 (stereo not given) | -0.2169%
88 | Cc1ccc(C(=O)N2C[C@@H]3CCCO[C@@H]3[C@H](N3CCOCC3)C2)cn1.O=C(O)C(F)(F)F.O=C(O)C(F)(F)F | -9.984%
89 | CN1CCC(N(C)C(=O)CSc2ccc(F)c(F)c2)C1=O (stereo not given) | -7.197%
90 | O=C(CO)N1CCC2(CC1)CC(=O)N(Cc1cc(F)cc(F)c1)C2 | 130.8%
91 | CN(C)C(=O)Cc1nc(CN2CCCCC2Cn2cncn2)cs1 (stereo not given) | -10.91%
92 | O=C1NCCCCC1Sc1n[nH]c(=O)n1C1CC1 (stereo not given) | -5.028%
93 | Cc1ccn(CC(=O)NCCCOc2ccccc2F)c(=O)c1 | 116.2%
94 | Cc1ccc(NS(=O)(=O)CC2=NC(=O)n3cccc3C2=O)cc1 | 7.318%
95 | CN(C)CC1CN(C(=O)NCc2ccccc2)Cc2nccn2C1.O=C(O)C(F)(F)F (stereo not given) | -13.89%
96 | CCO[C@@H]1CCN(C(=O)c2cnc(C)cn2)[C@@H]1Cc1cnn(C)c1 | -1.532%
97 | Cc1cc(C(=O)N(C)C2CCS(=O)(=O)C2)c2ccc(F)cc2n1 (stereo not given) | -24.13%
98 | Cc1nc(CN2CCC2(CCCc2ccccn2)C(=O)N(C)C)co1 (stereo not given) | 74.52%
99 | O=C(CNc1cccc(CC(F)(F)F)c1)NCc1ccco1 | 5.703%
100 | O=C(O)C(F)(F)F.O=C(c1cccs1)N1CC[C@@H]2CN(C3CCOCC3)CCO[C@@H]2C1 | 103%
101 | N#Cc1ccc(Oc2cc(F)c(CN3CCCC3)c(F)c2)nc1 | 28.32%
102 | CN(C)CCCN(CCC#N)C(=O)Nc1ccc2[nH]ccc2c1 | -1.012%
103 | Cc1ccccc1-c1noc(-c2ccc(N(C)C3CCOCC3)nc2)n1 | 1.469%
104 | CN1CCN([C@@H]2CCN(CC3CCOC3)[C@H]2Cc2cnn(C)c2)CC1.O=C(O)C(F)(F)F.O=C(O)C(F)(F)F.O=C(O)C(F)(F)F (stereo not given in full) | -10.32%
105 | CCc1nc(C(=O)N2CCN(Cc3ccc(Cl)cc3)CC2)c[nH]1 | 7.187%
